The values below come from the supplement of paper PMC9942566.

SMILES strings stand for the structures. ± gives the standard deviation of the averaged measurements.

In the assay the test system is Serratia marcescens K904 PosmB-luxCDABE reporter (pMQ747). Nature of the assay: PosmB-lux reporter fold induction (RLU/OD600 relative to no-compound control), highest over Biolog concentrations; higher = stronger reporter activation. The note with it: ΔrcsB mutant CMS5177; 4 h. As for the experimental part:
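Serratia marcescens K904 (wild type) or its isogenic ΔrcsB mutant, carrying the Rcs-dependent PosmB-luxCDABE reporter plasmid pMQ747, was grown in LB at OD600 0.1 in Biolog Phenotype MicroArray plates PM11-20 for 4 h at 30-32°C. Each compound is present at 3-4 proprietary concentrations (not stated); per the Fig. S1 legend the value given is the highest fold over those wells. Three independent trials.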
With `Nc1ccc(S(=O)(=O)Nc2nccs2)cc1` [Sulfathiazole] (Biolog plate: PM12, well positions: F5-8), the “PosmB-lux reporter fold induction” value stood at 1.89 ± 0.35.
To `CSCCC(N)C(=O)NO` (racemic) [DL-methionine hydroxamate] (Biolog plate: PM17, well positions: F5-8) belongs 5.25 ± 1.3; to `COc1cc(Cc2cnc(N)nc2N)cc(OC)c1OC` [trimethoprim] (Biolog plate: PM16, well positions: B9-12), 8.21 ± 3.9.
The value for `Nc1ccc(S(=O)(=O)Nc2ccc(Cl)nn2)cc1` [sulfachloro-pyridazine] (Biolog plate: PM17, well positions: C5-8) was 1.63 ± 0.15; that for `CN1CCN(CCCN2c3ccccc3Sc3ccc(C(F)(F)F)cc32)CC1` [Trifluoperazine] (Biolog plate: PM13, well positions: G9-12) was 1.43 ± 0.36.
The value for `CCN1CCN(C(=O)N[C@@H](C(=O)N[C@@H]2C(=O)N3C(C(=O)O)=C(CSc4nnnn4C)CS[C@H]23)c2ccc(O)cc2)C(=O)C1=O` [cefoperazone] (Biolog plate: PM17, well positions: G9-12) was 1.44 ± 0.22; that for `CN(C)[C@@H]1C(O)=C(C(N)=O)C(=O)[C@@]2(O)C(O)=C3C(=O)c4c(O)ccc(Cl)c4[C@@H](O)[C@H]3C[C@@H]12` [Demeclocycline] (Biolog plate: PM11, well positions: D5-8) was 1.59 ± 0.14.
With `O=C([O-])c1ccccc1O.[Na+]` [sodium salicylate (NSAID)] (Biolog plate: PM17, well positions: B1-4), the “PosmB-lux reporter fold induction” value was 2.06 ± 0.94.
